We go through 31 molecules from the supplement of paper PMC13380429.

For test [1], the system named is Vero E6 infected with SARS-CoV-2. Put plainly: morphology score (similarity to uninfected cells); higher = more like uninfected cells. The note with it: 24 h.
Test [2] shares this test system. Put plainly: SARS-CoV-2 infection rate relative to infected DMSO; higher = more infection, active = 60 or less. The note with it: 24 h.

Molecule `CCOc1ccc(/C=C2\NCCc3cc(OCC)c(OCC)cc32)cc1OCC` [drotaverine] (10 µM) showed a morphology score in test [1] of 0.156. In addition, the SARS-CoV-2 infection rate in test [2] is 104% (inactive).

In test [1], `CS(=O)(=O)c1ccc(Cn2c3c(c4cc(F)cc(F)c42)CCCC3CC(=O)O)cc1` (configuration not stated) (10 µM) yielded a morphology score of 0.144. The SARS-CoV-2 infection rate in test [2] is 90% (inactive).

The molecule `CCCc1c(OCCCOc2ccc(OCC(=O)O)cc2)ccc(C(C)=O)c1O` (10 µM) came in with a morphology score in test [1] of 0.0635. The SARS-CoV-2 infection rate in test [2] is 106% (inactive).

`CCc1c(-c2ccccc2)c(-c2ccccc2)nn1-c1ccccc1-c1cccc(OCC(=O)O)c1` (10 µM): in test [1], the morphology score came to 0.0748. Moreover, the SARS-CoV-2 infection rate in test [2] is 96.5% (inactive).

With `Fc1ccc(C(c2ccccc2)(c2ccccc2F)n2ccnc2)cc1` (configuration not stated) [flutrimazole] (10 µM), the morphology score in test [1] was 0.166. In addition, the SARS-CoV-2 infection rate in test [2] is 108% (inactive).

On to `O=c1[nH]c2ccccc2n1CCCN1CCN(C(c2ccccc2)c2ccccc2)CC1` [oxatomide] (10 µM), for which, in test [1], the morphology score was -0.0451. Further, in test [2], the SARS-CoV-2 infection rate was 106% (inactive).

On to `Clc1ccc(CO/N=C(\Cn2ccnc2)c2ccc(Cl)cc2Cl)c(Cl)c1` [oxiconazole] (10 µM), for which the morphology score in test [1] was -0.0771. In test [2], the SARS-CoV-2 infection rate is 114% (inactive).

For the molecule `CC(C(=O)O)c1ccc(N2Cc3ccccc3C2=O)cc1` (configuration not stated) [indoprofen] (10 µM), the morphology score in test [1] was -0.106. In addition, the SARS-CoV-2 infection rate in test [2] was 110% (inactive).

`O=C(O)c1ccccc1O` [salicylic-acid] (10 µM): in test [1], the morphology score came to 0.0239. In addition, in test [2], the SARS-CoV-2 infection rate was 107% (inactive).

With `CC(C)CC(N)=O` [isovaleramide] (10 µM), the morphology score in test [1] worked out at 0.0817. The SARS-CoV-2 infection rate in test [2] was 104% (inactive).

In test [1], `CCCCCCCCCCC(O)C1C=CC2C(=O)N(c3ccccc3)C(=O)C2N1Nc1ccc([N+](=O)[O-])cc1` (configuration not stated) (10 µM) gave a morphology score of 0.496. The SARS-CoV-2 infection rate in test [2] was 69.5% (inactive).

The molecule `[O-][n+]1ccccc1[S-].[O-][n+]1ccccc1[S-].[Zn+2]` [pyrithione-zinc] (10 µM) yielded a morphology score in test [1] of 0.0399. Besides, in test [2], the SARS-CoV-2 infection rate was 91.5% (inactive).

In test [1], `CN[C@@H]1[C@@H](O)[C@@H](O[C@@H]2[C@@H](O)[C@H](O[C@H]3OC(CN)=CC[C@H]3N)[C@@H](N)C[C@H]2N)OC[C@]1(C)O` [Sisomicin (sulfate)] (10 µM) registered a morphology score of 0.222. In addition, the SARS-CoV-2 infection rate in test [2] is 102% (inactive).

Molecule `CN(C)CCCCSC(=N)N` (10 µM) returned a morphology score in test [1] of 0.0735. Moreover, the SARS-CoV-2 infection rate in test [2] was 100% (inactive).

In the case of `Cc1cc(=O)n(-c2ccccc2)n1C` [phenazone] (10 µM), the morphology score in test [1] was -0.0495. Moreover, the SARS-CoV-2 infection rate in test [2] was 108% (inactive).

On to `CCCc1ncc(C[n+]2ccccc2C)c(N)n1` [amprolium] (10 µM), for which, in test [1], the morphology score is -0.0897. The SARS-CoV-2 infection rate in test [2] is 104% (inactive).

`N#Cc1ccc(N(Cc2ccc(Br)cc2)n2cnnc2)cc1` (10 µM) gave a morphology score in test [1] of 0.208. For the same molecule, in test [2], the SARS-CoV-2 infection rate was 102% (inactive).

The molecule `COc1ccc(C(=O)/C(Cc2cc(OC)c(OC)c(OC)c2)=C(\C(=O)O)c2ccc3c(c2)OCO3)cc1` (10 µM) registered a morphology score in test [1] of 0.489. The SARS-CoV-2 infection rate in test [2] was 69% (inactive).

Turning to `Cc1cccc(C)c1NC1=NCCCS1` [xylazine] (10 µM), the morphology score in test [1] was determined as 0.241. Besides, the SARS-CoV-2 infection rate in test [2] is 108% (inactive).

As for `O=C(Nc1ccncc1)C(=O)c1cn(Cc2ccc(Cl)cc2)c2ccccc12` [indibulin] (0.833333 µM), in test [1], the morphology score was -0.246. For the same molecule, the SARS-CoV-2 infection rate in test [2] was 124% (inactive).

Turning to `O=C1CC[C@@H](C(=O)N2CSC[C@H]2C(=O)O)N1` [pidotimod] (10 µM), in test [1], the morphology score is -0.145. Besides, the SARS-CoV-2 infection rate in test [2] is 116% (inactive).

Consider `CCC[C@H](NC(=O)[C@@H]1[C@H]2CCC[C@H]2CN1C(=O)[C@@H](NC(=O)[C@@H](NC(=O)c1cnccn1)C1CCCCC1)C(C)(C)C)C(=O)C(=O)NC1CC1` [telaprevir] (10 µM), for which, in test [1], the morphology score worked out at 0.229. In test [2], the SARS-CoV-2 infection rate is 106% (inactive).

As to `CO[C@H]1/C=C\C=C(/C)C(=O)NC2=CC(=O)C(NCCN(C)C)=C(C[C@@H](C)C[C@H](OC)[C@H](O)[C@@H](C)/C=C(\C)[C@@H]1OC(N)=O)C2=O` [alvespimycin] (10 µM), the morphology score in test [1] was determined as 0.255. In addition, the SARS-CoV-2 infection rate in test [2] was 91% (inactive).

`O=C(c1cn(Cc2cncn2Cc2ccc(Br)cc2)cc1-c1cccc2ccccc12)N1CCOCC1` (0.833333 µM) gave a morphology score in test [1] of 0.342. In addition, the SARS-CoV-2 infection rate in test [2] was 94.5% (inactive).

As to `C/C(=C\c1csc(C)n1)[C@@H]1C[C@@H]2O[C@]2(C)CCC[C@H](C)[C@H](O)[C@@H](C)C(=O)C(C)(C)[C@@H](O)CC(=O)O1` [epothilone-B] (0.833333 µM), in test [1], the morphology score came out at 0.00236. In addition, in test [2], the SARS-CoV-2 infection rate was 115% (inactive).

In test [1], `Cc1cccc(/C=N/Nc2cc(N3CCOCC3)n3nc(-c4ccncc4)cc3n2)c1` (10 µM) registered a morphology score of 0.261. The SARS-CoV-2 infection rate in test [2] is 50.5% (active).

On to `Cc1cc(O)c(C(C)C)cc1Cl` [chlorothymol] (10 µM), for which, in test [1], the morphology score was -0.0977. Further, the SARS-CoV-2 infection rate in test [2] was 104% (inactive).

On to `O=c1c(-c2ccc(O)cc2)coc2cc(O)cc(O)c12` [genistein] (10 µM), for which the morphology score in test [1] is -0.211. In addition, the SARS-CoV-2 infection rate in test [2] was 119% (inactive).

`Cc1ccc([N+](=O)[O-])cc1S(=O)(=O)N(C)/N=C/c1cnc2ccc(Br)cn12` (0.833333 µM): in test [1], the morphology score amounted to 0.0254. In addition, the SARS-CoV-2 infection rate in test [2] is 112% (inactive).

As for `COc1ccc2c(c1)c(CC(=O)O)c(C)n2C(=O)c1ccc(Cl)cc1` [indomethacin] (10 µM), the morphology score in test [1] amounted to 0.0755. The SARS-CoV-2 infection rate in test [2] was 104% (inactive).

`O=S1(=O)c2cccc3cccc(c23)N1CCCN1CCN(c2ccc(F)cc2)CC1` [fananserin] (10 µM): in test [1], the morphology score is -0.0356. In addition, the SARS-CoV-2 infection rate in test [2] is 108% (inactive).
